Screening data deposited in PubChem BioAssay by several laboratories.
eIF4E-4G inh = blocks eIF4E binding to eIF4G | TR-FRET eIF4E-eIF4GI(517-606) binding, 2 h | actives 0.37% (n = 220,000) | inhibition, % at 21.7 µM;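 active = inhibition above about 30%, limit read from the data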;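 also: 0% = full FRET control wells and 100% = background wells lacking eIF4GI fragment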
Mcl1 Bid PPI = disrupts binding of human Mcl-1 to Bid peptide. Q07820. TR-FRET Mcl-1/Bid-Dy647 peptide binding, 1536-well. inhibition, % at 21.7 µM. actives 0.97% (n = 220,000);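 active = compounds that cut the binding signal by more than half at the single screening dose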;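 also: His-tagged Mcl-1 with europium anti-His antibody binding Bid BH3 peptide; 0% = Mcl-1 plus peptide wells and 100% = peptide-only wells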
MCL1 BIM primary = inhibitors of human MCL1 binding to BIM-BH3 peptide; Q07820; GST-MCL1 / FITC-Bim-BH3 fluorescence polarization; inhibition, % at 10.9 µM; actives 0.68% (n = 320,000); AID 2057;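 active = inhibition above the mean inhibition of all tested compounds plus 3 SD, set per campaign, cut at about 40% in these data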;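 also: 0% = DMSO wells and 100% = unlabeled Bim-BH3 peptide control; higher means more loss of mP so more displacement of Bim peptide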
Mcl1 Noxa PPI = Mcl-1/Noxa interaction inhibition; Q07820; TR-FRET Mcl-1/Noxa peptide binding, 2 h; inhibition, % at 21.7 µM; actives 1.5% (n = 220,000);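 active = compounds that cut the protein-peptide binding signal by more than 50% relative to plate controls in a single-dose test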;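 also: His-tagged Mcl-1 with rhodamine Noxa BH3 peptide and terbium anti-His antibody; 0% = Mcl-1 plus Noxa peptide wells and 100% = peptide-only wells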
14-3-3 Bad PPI = disrupts binding of bovine 14-3-3 zeta to phospho-Bad peptide | AID 781 | P63103 | inhibition, % at 21.7 µM | TR-FRET 14-3-3zeta/Dy647-pBad peptide displacement, 1 h | actives 0.71% (n = 220,000);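 active = inhibition above about 70%, limit read from the data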;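 also: 0% = full 14-3-3 plus peptide FRET controls and 100% = background without 14-3-3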
Bim-Mcl-1 = inhibitors of Bim-Mcl-1 interaction, human. actives 0.1% (n = 190,000). Bead-based flow cytometry, Bim peptide-Mcl-1 binding. inhibition, % at 10 µM. Q07820; in the data active = inhibition above about 40%;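 also: 0% = no compound tracer wells and 100% = peptide blocker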
* marks the source's active call; other numbers are inactive results; x = no result given; [ ] = another dose, or the depositor's remark. Only some compounds are listed: those with a hit (about 2.6% of all), similar ones and a draw of the others.

SMILES	eIF4E-4G inh	Mcl1 Bid PPI	MCL1 BIM primary	Mcl1 Noxa PPI	14-3-3 Bad PPI	Bim-Mcl-1
Cc1ccc(-n2nc3c(c2NC(=O)c2ccc4c(c2)OCO4)CS(=O)C3)c(C)c1 (configuration not stated)	x	x	-1.9	x	x	x
Nc1ccc(S(=O)(=O)NCc2ccccn2)cc1	x	x	10.2	x	x	x
CCC(=O)Nc1ccc2ccccc2c1	18.1	-14.7	-6.2	-3.6	-2.5	-7.0
COc1cc2c(cc1OC)-c1cc(NC3CCCCCCC3)nc(=O)n1CC2	4.0	100.1*	5.9	18.1	52.6	15.0
Cc1ccc(CN2CCN(Cc3cccc4nccnc34)CC2CCO)cc1 (configuration not stated)	1.3	0.9	2.7	11.5	-8.5	x
COc1ccc(N2CC(C(=O)N(C)CC(=O)Nc3ccc(Cl)c(C(F)(F)F)c3)CC2=O)c(OC)c1 (configuration not stated)	x	x	9.1	x	x	x
COc1ccc(CCNC(=O)Cc2ccc(OC)c(OC)c2)cc1OC	-1.4	22.9	0.6	-17.8	2.1	3.0
CC(C)n1c(SCC(=O)Nc2ccc3c(c2)OCO3)nc2c1c(=O)n(C)c(=O)n2C	0.5	71.7*	2.6	-0.2	-5.0	1.0
COC(Cn1cc(C)c(=O)[nH]c1=O)OC	-4.1	-2.0	1.9	3.5	-13.2	-2.0
COc1ccc(NC(=O)CSc2nccn2Cc2ccco2)cc1	x	x	-6.2	x	x	x
CCC1CN(C(=O)N2CCC(C(=O)NCc3ccco3)CC2)c2cc(C)ccc2O1 (configuration not stated)	x	x	-2.9	x	x	x
COC(=O)c1ccc(=O)c2nc3/c(=C/O)c(O)cc(=O)c3[nH]c12	55.3*	75.4*	97.3*	98.4*	73.2*	x
Cc1ccc2cc3c(N)c(C(=O)N4CC(=O)Nc5ccccc54)sc3nc2c1	-2.6	7.8	-19.1	58.5*	29.8	0.0
CCOc1ccc(NC(c2ccccn2)c2oc(CO)cc(=O)c2O)cc1 (configuration not stated)	2.7	-73.3	27.5	62.8*	-8.8	-4.0
O=C(c1ccc(O)cc1)c1ccc(O)cc1O	-5.0	-18.8	11.8	-3.9	-8.8	x
CCCCOCCCn1c(-c2ccco2)nc2nc3ccccc3nc21	54.1*	1.9	18.1	16.3	-8.3	-4.0
Cc1cccc2sc(NNC(=O)c3cc(-c4cccs4)nc4ccccc34)nc12	-1.6	-14.0	5.2	-43.4	-11.4	-3.0
CCN(c1ccc(NC(=O)CN2C(=O)NC3(CCOc4ccccc43)C2=O)cc1)C(C)C (configuration not stated)	16.9	12.2	1.3	65.8*	1.5	-2.0
O=[N+]([O-])c1cc(-c2ccc(C(=S)N3CCOCC3)o2)ccc1Cl	7.9	-1.7	43.2*	38.7	7.0	-1.0
CCN(CC)C(=O)c1sc2nc(N3CCOCC3)c3c(c2c1N)CCCC3	1.7	-24.7	10.8	58.6*	10.2	-1.0
O=C(COC(=O)c1ccc2c(c1)C(=O)N(c1cccc3ncccc13)C2=O)c1ccc(Cl)cc1	12.1	45.4	3.6	38.9	74.9*	0.0
O=[N+]([O-])c1cccc(N/N=C/c2cc([N+](=O)[O-])ccc2O)c1	-0.9	-20.2	0.3	99.7*	14.7	1.0
O=C1CN=C(Nc2ccccc2)N1Cc1cccs1	1.4	5.9	12.1	12.7	71.7*	0.0
S=C(NCCN1CCOCC1)Nc1ccccc1Cl	3.8	-51.7	2.0	1.8	-1.5	-13.0
CN1CCN(CC(=O)Nc2ccc(OCc3ccccc3)cc2)CC1	-6.3	44.5	-3.1	33.1	86.9*	0.0
SMILES	eIF4E-4G inh	Mcl1 Bid PPI	MCL1 BIM primary	Mcl1 Noxa PPI	14-3-3 Bad PPI	Bim-Mcl-1
O=C(Cn1c(=O)oc2ccccc21)N1CCCC1	x	x	0.1	x	x	x
COc1ccc(CCN(C)C(=O)CN2C(=O)NC3(CCCCC3C)C2=O)cc1OC (configuration not stated)	x	x	2.8	x	x	x
CCNc1nc(NCC)nc(C(=O)NN)n1	2.8	-18.1	0.2	75.0*	3.9	-13.0
C#CCOCCOCCOCCNc1nc(N2CCN(C(=O)Cn3cc(CC(C)O)nn3)CC2)nc(N2CCN(C(=O)[C@H](C)n3cc(CCCN=C(N)N)nn3)CC2)n1 (some centres not stated)	-1.0	26.8	2.5	9.2	83.6*	0.0
C=CCn1c(-c2ccoc2)n[nH]c1=S	65.2*	-30.9	-9.8	12.9	-14.1	-1.0
CCN(CC)CCOC(=O)c1ccc(N/C=C(/C#N)c2nc(-c3ccc4c(c3)OCO4)cs2)cc1	-40.9	63.5*	10.1	69.0*	38.1	x
CC(C)Oc1ccc(C(=O)Nc2ccc(N(C)C)cc2)cc1	11.2	-31.6	6.2	78.2*	0.0	3.0
Cc1ccc(NC(=O)CNCCCN2CCOCC2)cc1S(=O)(=O)N1CCCCC1	-1.3	51.4*	-4.6	21.7	28.3	x
Cc1ccc(C2OC34CCCCCC3C(C#N)(C(=N)O4)C2(C#N)C#N)cc1 (configuration not stated)	6.1	-10.4	30.0	26.2	-9.1	-2.0
COC(=O)N/N=C/c1ccc([N+](=O)[O-])s1	-2.2	-1.1	-0.1	11.2	-1.4	-5.0
O=C(Nc1ccc(F)cc1)Nc1ccc([N+](=O)[O-])cn1	5.8	6.9	-3.8	14.7	0.7	-4.0
O=c1[nH]c2cc3c(cc2cc1CN(Cc1cccnc1)Cc1nnnn1Cc1ccco1)OCCO3	2.1	-0.7	43.9*	35.7	11.8	-2.0
COc1ccc(-c2nn(CCC(=O)O)cc2/C=C2\SC(N)=NC2=O)cc1OC	-3.0	27.0	10.4	89.6*	11.2	-17.0
Cc1cc(C(=O)N/N=C/c2ccco2)n[nH]1	1.6	-25.1	1.7	-7.7	-1.5	0.0
NC1CCN(c2c(F)cc3c(=O)c(C(=O)O)cn(C4CC4)c3c2Cl)C1 (configuration not stated)	-0.9	63.0*	-11.5	-36.8	28.4	x
CC1(c2ccccc2)NC(=O)N(NC(=O)COC(=O)c2cc(Br)ccc2O)C1=O (configuration not stated)	x	x	-4.4	x	x	x
c1ccc2c(c1)Nc1cc3ccccc3cc1S2	6.0	-10.2	11.7	8.7	-14.9	x
CC12CCC(C(=O)Nc3ccccc3-n3cccc3)(CC1=O)C2(C)C (configuration not stated)	6.4	75.8*	6.8	-2.0	-2.4	-3.0
COc1ccc(C(=O)N2C(=S)NC(=O)/C2=C\c2ccc(C)cc2)cc1	16.6	6.0	-28.0	46.7	83.9*[fluorescence artefact?]	-2.0
O=C1NN(c2cccc(Br)c2)C(=O)/C1=C\c1ccc(O)cc1	x	x	1.4	x	x	x
Cc1ccc(-c2nc(NCCCO)c3ccccc3n2)cc1	x	x	0.1	x	x	x
O=c1[nH]c(CN2CCN(c3ccc(O)cc3)CC2)nc2scc(-c3ccc(Cl)cc3)c12	3.0	-55.3	9.2	66.3*	-4.1	11.0
NC(=O)Nc1ccc(C(=O)OCC(=O)Nc2ccc(Cl)cn2)cc1	4.8	-13.5	-1.7	-0.1	-3.4	x
Cc1cccc2nc(-c3ccccc3)nc(N[C@@H](CO)c3ccccc3)c12	12.7	2.6	1.0	13.3	76.0*[fluorescence artefact?]	-3.0
Cc1cc(C(=O)COC(=O)c2cccc(O)c2)c(C)n1C1CC1	x	x	0.1	x	x	x
N=C1/C(=C/c2ccc(-c3cccc(C(=O)O)c3)o2)C(=O)N=C2SC(CC(=O)N3CCOCC3)=NN12	x	x	31.0	x	x	x
CCOC(=O)C1(Cc2ccc(Cl)cc2)CCN(C(=O)c2sc(C)nc2C)CC1	0.4	-11.1	0.6	11.9	-8.8	0.0
O=C(N/N=C1\C(=O)c2cccc3cccc1c23)c1ccc(O)cc1	6.2	-24.1	3.0	53.5*	3.0	1.0
